The text below walks through data of PubChem BioAssay AID588852 (The Scripps Research Institute Molecular Screening Center, 2011).

In general, inhibition refers to the change of the read-out against control, counted positive when it falls.

Out of some 360,000 compounds screened, about 4,600 (1.3%) were called active. The full list was thinned out, with actives kept by preference. Unmarked numbers belong to inactive results.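 How the source made its calls: active means percent inhibition above its own plate's cutoff, namely the mean of that plate's compound wells plus 3 SD; inactive means the rest.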

The target in the experiment is Muscarinic acetylcholine receptor M1 (Homo sapiens) (UniProt P11229). Briefly: human M1 muscarinic receptor antagonists, primary screen, CHO-K1 cells, Fluo-8 calcium fluorescence, 1536-well (AID 588852).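 Further: peak over basal fluorescence ratio during 140 s after agonist addition; 0% = ACh EC80 plus DMSO and 100% = DMSO alone without agonist.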 Particulars: CHO-K1 hM1, Fluo-8 calcium fluorescence, ACh EC80 antagonist; at 3 µM; hits give high values.
Sequence of Muscarinic acetylcholine receptor M1 (Homo sapiens) (P11229 whole entry, looked up): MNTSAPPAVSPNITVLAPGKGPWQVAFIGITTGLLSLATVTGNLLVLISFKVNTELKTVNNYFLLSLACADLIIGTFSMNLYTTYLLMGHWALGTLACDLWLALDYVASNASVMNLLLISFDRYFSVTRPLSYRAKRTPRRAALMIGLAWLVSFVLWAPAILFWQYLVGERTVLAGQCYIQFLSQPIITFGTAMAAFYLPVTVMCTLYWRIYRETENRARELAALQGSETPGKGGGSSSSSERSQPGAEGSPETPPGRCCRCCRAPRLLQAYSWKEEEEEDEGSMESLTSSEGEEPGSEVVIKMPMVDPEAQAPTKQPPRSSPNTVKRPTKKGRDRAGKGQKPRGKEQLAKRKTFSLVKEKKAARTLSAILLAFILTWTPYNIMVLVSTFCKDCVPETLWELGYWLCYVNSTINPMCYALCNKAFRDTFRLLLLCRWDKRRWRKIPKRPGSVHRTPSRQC
In the case of `CN[C@H]1C[C@H]2c3cc(Oc4ccccc4C)ccc3CCN2C(=O)[C@H]1[C@H](C)O`, the inhibition was -8.68%.

On to `COc1cc(C(=S)NC2CCCCC2)ccc1O`, for which the inhibition is 99.6% (active).

In the case of `Cc1cccc(NC(=S)N2CCC(c3nc4ccccc4s3)CC2)c1`, the inhibition was 6.88%. `CC(C)(C)n1nnnc1C(c1cccs1)N(Cc1cccnc1)CC1CCCO1` (stereo not given): the inhibition was 79.4% (active). On to `CC(C)(C)c1ccc(CCC2OCC(CN3CCOCC3)O2)cc1` (stereo not given), for which the inhibition is -5.48%. For `Cc1nc2c(OCC(=O)C(C)(C)C)cccn2c1N(C)Cc1cccs1`, the inhibition is -8.77%. On to `CN(C)Cc1ccc(F)cc1Sc1cc(Cl)ccc1Cl`, for which the inhibition is 91.5% (active). Consider `Cc1ccccc1CN1C(=O)c2ccccc2Sc2ccc(C(=O)NCCCN3CCOCC3)cc21`, for which the inhibition is -18.2%. `CCOc1ccc2[nH]c(=O)c(CN(CCCO)S(=O)(=O)c3ccc(F)cc3)cc2c1`: the inhibition was -1.99%. Regarding `Cc1ccc(S(=O)(=O)Nc2ccc3ncccc3c2)cc1`, the inhibition is 28.8% (active). With `CCOC(=O)C1=CCC2C(=O)N(Cc3ccccc3)C(=O)C12` (stereo not given), the inhibition is -8.51%. `CC1(Cc2cccc(C#N)c2)C(=O)Nc2ccc(-c3cccc(C(F)(F)F)c3)cc21` (stereo not given): the inhibition is -21.5%. Consider `COc1ccc(-c2nc3c(s2)CCc2onc(-c4ccc(OC)cc4)c2-3)cc1`, for which the inhibition is -8.59%. `COc1ccccc1C1SCCN1C(=O)c1ccc([N+](=O)[O-])cc1` (stereo not given): the inhibition is 62% (active).

As for `CN1OC[C@@H]2CN(C(=O)c3cccc4ccccc34)[C@H](c3ccc(N4CCCCC4)cc3)C[C@@H]21`, the inhibition was 19.7%. Consider `COc1ccc(S(=O)(=O)Nc2cc(C)on2)cc1NC(C)=O`, for which the inhibition is -12.3%. Consider `c1ccc(CNCc2ccc(CNCc3ccccc3)cc2)cc1`, for which the inhibition was 2.12%. For the compound `Cc1cc(C)cc(OCC(=O)Nc2ccc(S(=O)(=O)Nc3ccccn3)cc2)c1`, the inhibition was -5.97%. Regarding `Cc1ccc2c(NC(=O)C3CC3)cccc2n1`, the inhibition is -22.4%.

Take `Cc1onc(-c2ccccc2)c1-c1nnc(COC(=O)c2ccc(N(C)C)cc2)o1`: the inhibition is 99.9% (active). In the case of `C[C@H](NC(=O)CC[C@H]1O[C@@H](n2ccc(=O)[nH]c2=O)[C@H](O)[C@@H]1O)c1cccc2ccccc12`, the inhibition was -22.7%. As to `O=C(Nc1ccc(S(=O)(=O)N2CCCCC2)cc1)C1CCN(C(=O)c2ccc(F)cc2)CC1`, the inhibition was 9.2%. For `Cc1cccc(CSc2nnc(C)c(=O)n2N)c1` the value was -6.73%; for `Cn1cccc1C(=O)NNC(=O)COc1ccc(Br)cc1`, -13%. `COc1cccc(CNc2nc(NCc3ccccc3OC)nc3ccsc23)c1`: the inhibition was 24.1%.
